The record followed here is ChEMBL document CHEMBL2218924, “A broad activity screen in support of a chemogenomic map for kinase signalling research and drug discovery” (Biochem J, 2013).

A word on the residual activity: it is the signal under treatment as a percentage of the control signal.

Sequence of Epidermal growth factor receptor (Homo sapiens) (P00533 whole entry): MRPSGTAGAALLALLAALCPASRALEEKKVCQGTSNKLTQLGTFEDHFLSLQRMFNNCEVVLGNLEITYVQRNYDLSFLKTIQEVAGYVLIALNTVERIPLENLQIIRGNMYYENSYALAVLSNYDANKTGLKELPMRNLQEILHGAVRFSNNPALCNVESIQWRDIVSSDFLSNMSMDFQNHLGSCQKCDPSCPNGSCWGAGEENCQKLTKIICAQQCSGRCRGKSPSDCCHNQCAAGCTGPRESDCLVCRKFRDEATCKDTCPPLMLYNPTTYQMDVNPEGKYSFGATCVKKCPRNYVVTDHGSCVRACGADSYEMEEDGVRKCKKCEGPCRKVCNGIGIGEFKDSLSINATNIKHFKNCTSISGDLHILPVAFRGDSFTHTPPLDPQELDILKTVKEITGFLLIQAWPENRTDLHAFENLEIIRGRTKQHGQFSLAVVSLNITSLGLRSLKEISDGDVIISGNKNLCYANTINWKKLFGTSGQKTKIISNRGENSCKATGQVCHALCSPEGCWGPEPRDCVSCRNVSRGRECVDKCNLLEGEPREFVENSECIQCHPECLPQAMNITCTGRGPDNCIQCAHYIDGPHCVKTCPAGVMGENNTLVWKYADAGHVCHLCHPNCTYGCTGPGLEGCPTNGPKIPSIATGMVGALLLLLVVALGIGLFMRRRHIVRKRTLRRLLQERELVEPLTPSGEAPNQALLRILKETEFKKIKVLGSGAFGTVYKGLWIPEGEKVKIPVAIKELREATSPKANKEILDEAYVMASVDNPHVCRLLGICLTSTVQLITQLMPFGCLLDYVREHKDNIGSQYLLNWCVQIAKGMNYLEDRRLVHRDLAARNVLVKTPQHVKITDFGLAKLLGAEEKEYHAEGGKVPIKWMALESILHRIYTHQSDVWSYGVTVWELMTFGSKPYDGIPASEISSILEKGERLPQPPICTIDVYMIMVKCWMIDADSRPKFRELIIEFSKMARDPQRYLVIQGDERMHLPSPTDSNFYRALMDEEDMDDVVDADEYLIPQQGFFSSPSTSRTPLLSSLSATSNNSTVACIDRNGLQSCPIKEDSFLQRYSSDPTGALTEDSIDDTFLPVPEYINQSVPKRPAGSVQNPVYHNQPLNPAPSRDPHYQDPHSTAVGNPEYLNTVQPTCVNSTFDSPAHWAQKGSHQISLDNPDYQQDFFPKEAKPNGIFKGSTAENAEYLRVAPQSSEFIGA

The first assay addresses Epidermal growth factor receptor (Homo sapiens) (UniProt P00533). The conditions noted are these: at 1 µM.
Take `N#C/C(=C\c1ccc(O)c(O)c1)C(=O)NCc1ccccc1`: the residual activity was 125%. Take `O=c1c(-c2ccc(F)cc2)c(-c2ccncc2)[nH]n1-c1ccc(Cl)cc1`: the residual activity amounted to 54%.

As for `COc1ccc(COc2ccc(Cc3cnc(N)nc3N)cc2OC)cc1`, the residual activity worked out at 112%.

The next assay deals with T1, Ephrin type-A receptor 1 (Homo sapiens) (UniProt P21709).
T1 sequence (whole entry): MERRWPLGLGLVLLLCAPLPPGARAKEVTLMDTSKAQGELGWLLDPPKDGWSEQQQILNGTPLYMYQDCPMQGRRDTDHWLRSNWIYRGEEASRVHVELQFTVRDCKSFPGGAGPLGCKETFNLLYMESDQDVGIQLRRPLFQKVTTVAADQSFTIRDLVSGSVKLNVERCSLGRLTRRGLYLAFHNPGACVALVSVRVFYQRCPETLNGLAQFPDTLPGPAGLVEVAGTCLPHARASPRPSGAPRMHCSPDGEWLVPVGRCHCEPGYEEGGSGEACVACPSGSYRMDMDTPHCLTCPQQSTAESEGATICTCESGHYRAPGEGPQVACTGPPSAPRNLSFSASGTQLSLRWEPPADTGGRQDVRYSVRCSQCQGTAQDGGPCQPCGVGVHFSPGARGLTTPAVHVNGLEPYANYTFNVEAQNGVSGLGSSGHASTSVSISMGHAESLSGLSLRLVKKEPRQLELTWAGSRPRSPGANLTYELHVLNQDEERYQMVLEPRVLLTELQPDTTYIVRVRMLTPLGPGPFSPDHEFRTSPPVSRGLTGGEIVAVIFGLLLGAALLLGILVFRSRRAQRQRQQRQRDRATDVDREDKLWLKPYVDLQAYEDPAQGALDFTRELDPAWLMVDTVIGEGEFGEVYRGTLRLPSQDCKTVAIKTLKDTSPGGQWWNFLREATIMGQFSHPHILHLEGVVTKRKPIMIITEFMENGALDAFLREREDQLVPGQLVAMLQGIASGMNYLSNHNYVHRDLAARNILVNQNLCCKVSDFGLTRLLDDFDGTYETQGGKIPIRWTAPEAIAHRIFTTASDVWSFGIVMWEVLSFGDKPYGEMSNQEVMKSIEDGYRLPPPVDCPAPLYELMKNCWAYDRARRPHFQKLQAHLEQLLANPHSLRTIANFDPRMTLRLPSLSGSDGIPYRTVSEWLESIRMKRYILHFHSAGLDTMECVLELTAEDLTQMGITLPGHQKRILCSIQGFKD
The conditions noted are these: at 1 µM.
`CN(C)S(=O)(=O)c1ccc2c(c1)/C(=C/c1cc3c([nH]1)CCCC3)C(=O)N2`: the residual activity was 96%. `CC(C)c1nn(-c2c(Cl)cccc2Cl)c2nc(Cc3ccc(OCCO)cc3)[nH]c(=O)c12`: the residual activity worked out at 105%. On the same count and under the same terms, next, `O=C(NC(NC(=S)Nc1ccc(F)c([N+](=O)[O-])c1)C(Cl)(Cl)Cl)C(c1ccccc1)c1ccccc1` (stereo not drawn): 104%. As for `O=S(=O)(c1cccc2cnccc12)N1CCCNCC1`, the residual activity was determined as 100%. With `CCCC(=O)Oc1ccc2[nH]c(C(=O)c3cc4ccccc4[nH]3)cc2c1`, the residual activity came out at 88%. For `O=C1Nc2ccccc2/C1=C\c1c(Cl)[nH]c2ccccc12`, the residual activity came out at 87%. For the compound `CC(C)N(CCC(=O)c1ccc2ccccc2c1)Cc1ccccc1`, the residual activity was 75%. As for `Nc1nc(Nc2ccc(S(N)(=O)=O)cc2)nn1C(=O)c1c(F)cccc1F`, the residual activity was found to be 58%. Take `O=C(c1ccccc1)c1ccc(N2CCOCC2)cc1O`: the residual activity worked out at 88%. Same read-out and setting: next, `O=C(CCCc1ccc(-c2ccccc2F)cc1)Nc1ccc(O)cc1`: 93%; `Cn1sc(=O)n(Cc2ccccc2)c1=O`: 96%; `CCOC(=O)c1c(C)[nH]c(/C=C2\C(=O)Nc3ccccc32)c1C`: 83%. Still for that read-out and setting: for `CC(C)[C@H](CO)Nc1nc(Nc2cc(N)cc(Cl)c2)c2ncn(C(C)C)c2n1` the value was 95%; for `CC(C)(C)c1nc2c3ccc(F)cc3c3c(=O)[nH]ccc3c2[nH]1`, 74%; for `NC(=O)Nc1sc(-c2ccc(F)cc2)cc1C(N)=O`, 9%.
